Experimental data published in PubChem BioAssay AID1159580 (chemical genetic matrix, 2015).
Values joined by “and” are separate entries in the source; they are usually repeats but may differ in a detail not shown here. Identical values can stand only once. About 2,000 (36%) of roughly 5,500 compounds were called active. Roughly 18% stayed inconclusive and do not appear here. Rule as the data show it: active = normalized growth mostly below about 0.91 (no sharp cut-off); inconclusive = no clear call, values can overlap the other calls; inactive = mostly above about 0.92. The list shows a part of the results.

Assay: chemical genetic growth profiling, strain panel (AID 1159580);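 also: tested at 20 µM; growth read once vehicle control cultures reached saturation at 30 °C; 1 = growth at the plate median or of vehicle wells; lower values mean less growth of the strain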
Conditions: S. cerevisiae deletion strains, growth OD

Measured: normalized growth

C[C@]12CCC3c4ccc(O)cc4CCC3C1CC[C@@H]2O (some centres undefined)
inactive: locus YAL013W, strain DEP1, active compounds read low 1.01 | locus YAL021C, strain ccr4, active compounds read low 0.983 | locus YAL026C, strain drs2, active compounds read low 0.943 | locus YAL030W, strain snc1, active compounds read low 1.01 | locus YBL061C, strain skt5, active compounds read low 0.961 | locus YBR009C, strain hhf1, active compounds read low 0.91 | locus YBR023C, strain chs3, active compounds read low 0.992 | locus YBR171W, strain sec66, active compounds read low 1.01 | locus YBR229C, strain ROT2, active compounds read low 1.01 | locus YBR231C, strain swc5, active compounds read low 0.946 | locus YBR279W, strain paf1, active compounds read low 0.993 | locus YCL011C, strain gbp2, active compounds read low 0.988 | locus YCL016C, strain dcc1, active compounds read low 0.975 | locus YCL029C, strain bik1, active compounds read low 0.996 | locus YCL061C, strain MRC1, active compounds read low 0.988 | locus YCL069W, strain vba3, active compounds read low 1.01 | locus YCR088W, strain abp1, active compounds read low 1.03 | locus YDL005C, strain med2, active compounds read low 1.02 | locus YDL035C, strain GPR1, active compounds read low 0.912 | locus YDL040C, strain nat1, active compounds read low 1.02 | locus YDL074C, strain BRE1, active compounds read low 0.882 | locus YDL101C, strain DUN1, active compounds read low 1 | locus YDL185W, strain tfp1, active compounds read low 0.979 | locus YDL192W, strain arf1, active compounds read low 0.958 | locus YDR001C, strain nth1, active compounds read low 1.03 | locus YDR069C, strain doa4, active compounds read low 1 | locus YDR101C, strain arx1, active compounds read low 0.958 | locus YDR150W, strain NUM1, active compounds read low 1.03 | locus YDR159W, strain sac3, active compounds read low 0.954 | locus YDR162C, strain NBP2, active compounds read low 0.987 | locus YDR297W, strain sur2, active compounds read low 0.992 | locus YDR318W, strain mcm21, active compounds read low 0.996 | locus YDR334W, strain swr1, active compounds read low 1.02 | locus YDR335W, strain msn5, active compounds read low 0.985 | locus YDR388W, active compounds read low 0.997 | locus YDR502C, strain sam2, active compounds read low 0.973 | locus YEL003W, strain gim4, active compounds read low 0.921 | locus YEL037C, strain rad23, active compounds read low 1.02 | locus YEL061C, strain CIN8 (second series), active compounds read low 1.01 | locus YEL061C, strain CIN8, active compounds read low 1.02 | locus YER015W, strain faa2, active compounds read low 0.981 | locus YER016W, strain bim1, active compounds read low 0.969 | locus YER110C, active compounds read low 0.989 | locus YER111C, strain swi4, active compounds read low 1.03 | locus YER155C, strain BEM2 (second series), active compounds read low 1.04 | locus YER155C, strain BEM2, active compounds read low 1.03 | locus YER167W, strain BCK2, active compounds read low 1 | locus YFR010W, strain ubp6, active compounds read low 1 | locus YGL078C, strain dbp3, active compounds read low 0.934 | locus YGL086W, strain mad1, active compounds read low 0.953 | locus YGL167C, strain pmr1, active compounds read low 1.01 | locus YGL173C, strain kem1, active compounds read low 0.968 | locus YGL227W, strain vid30, active compounds read low 1.03 | locus YGL240W, strain doc1, active compounds read low 0.96 | locus YGL248W, strain PDE1, active compounds read low 0.981 | locus YGR078C, strain PAC10, active compounds read low 0.967 | locus YGR135W, strain pre9, active compounds read low 0.949 | locus YHR013C, strain ard1, active compounds read low 0.996 | locus YHR027C, strain rpn1, active compounds read low 1.01 | locus YHR030C, strain SLT2, active compounds read low 1.03 and 0.961 | locus YHR079C, strain IRE1 (second series), active compounds read low 1.01 | locus YHR079C, strain IRE1, active compounds read low 0.954 | locus YHR094C, strain hxt1, active compounds read low 1.01 | locus YHR129C, strain ARP1, active compounds read low 1 | locus YHR142W, strain chs7, active compounds read low 0.891 | locus YHR200W, strain rpn10, active compounds read low 1 | locus YIL066C, strain RNR3, active compounds read low 0.955 | locus YIL073C, strain SPO22, active compounds read low 0.936 | locus YIL125W, strain kgd1, active compounds read low 1 | locus YIR030C, strain dcg1, active compounds read low 1 | locus YJL092W, strain hpr5, active compounds read low 1.03 | locus YJL095W, strain BCK1 (second series), active compounds read low 0.997 | locus YJL095W, strain BCK1, active compounds read low 0.978 and 0.961 | locus YJL115W, strain asf1, active compounds read low 1.02 | locus YJL129C, strain trk1, active compounds read low 0.889 | locus YJL134W, strain LCB3, active compounds read low 1.02 | locus YJL154C, strain vps35, active compounds read low 1.02 | locus YJL166W, strain qcr8, active compounds read low 0.971 | locus YJL168C, strain set2, active compounds read low 0.997 | locus YJL187C, strain SWE1 (second series), active compounds read low 0.966 | locus YJL187C, strain SWE1, active compounds read low 1.01 | locus YJR043C, strain POL32, active compounds read low 0.938
active: locus YBR021W, strain FUR4, active compounds read low 0.783 | locus YDR137W, strain rgp1, active compounds read low 0.83 | locus YDR195W, strain ref2 1.27 [resistant] | locus YDR392W, strain spt3, active compounds read low 0.639 | locus YGL253W, strain hxk2, active compounds read low 0.895 | locus YGR252W, strain gcn5, active compounds read low 0.735 | locus YJL164C, strain tpk1, active compounds read low 0.916
